Measured values: the supplement of paper PMC10338343
± gives the standard deviation.

Assays:
[1] = system: MILI (PIWIL2) piRISC loaded with piRNA #1 (26 nt); experiment: pre-steady-state target cleavage rate (min^-1); guide: piRNA #1 5'p-UGAGGUAGUAGGUUGUAUAGUAUCCA; higher = faster piRNA-guided slicing of the target; conditions: auxiliary factor: 500 nM mouse GTSF1
Outline: (§1)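 Cleave-'n-Seq: a transcribed, DNA-blocked target RNA library (0.1 nM) was mixed with 1 nM active affinity-purified piRISC carrying one synthetic guide, with or without 500 nM GTSF1 partner protein, in HEPES–potassium acetate buffer at 33 °C for 0–8 or 0–960 min. Uncleaved targets were sequenced and normalised to depth and to weakly complementary targets. Three trials were pooled, and k3 was capped at 0.0001 min^-1. The pre-steady-state cleavage rate came from a burst-and-steady-state fit.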

[2] = system: EfPiwi piRISC loaded with piRNA #1 (26 nt); experiment: pre-steady-state target cleavage rate (min^-1); auxiliary factor: 500 nM Ephydatia muelleri Gtsf1; guide: piRNA #1 5'p-UGAGGUAGUAGGUUGUAUAGUAUCCA; MIWI and MILI are mouse PIWI proteins and EfPiwi is from a freshwater sponge; tags in brackets are library labels; higher = faster piRNA-guided slicing of the target
Outline: as §1

Sequence | pre-steady-state target cleavage rate [1] | pre-steady-state target cleavage rate [2]
GGAGACCAUACUAUUCAAGCUACUACCUCA | 0.182 ± 0.016 | 0.00339 ± 0.0032
GGAGACCAUACUAUACAACCUACGACCUCA | 0.137 ± 0.018 | 0.00282 ± 0.0019
GGAGACCUAAGAAUACAACCUACUACCUCA | 0.0112 ± 0.0044 | 0.00727 ± 0.0035
GGAGACCAUACUAUACAACCUACUAGCUCA | 0.137 ± 0.025 | 0.00491 ± 0.0023
GGAGUGGAUACAAUACAAGCUACUACCUCA | 0.213 ± 0.015 | 0.00566 ± 0.0028
GGAGACGAUUCUAUACAACCUAGUACCUCA | 0.07 ± 0.011 | 0.00392 ± 0.0022
GGAGUGGAUACUAUUCAACCUACUAGCUCA | 0.0538 ± 0.0095 | 0.0025 ± 0.0021
GGAGACCUAUCUAUACACCCUACUACCUCA | 0.0257 ± 0.006 | 0.00728 ± 0.0037
GGAGAGGAGACUAUACAACCUACUACCUCA | 0.25 ± 0.052 | 0.0151 ± 0.0058
GGAGAGGAUACAAUACAACCUACUACCUGA | 0.0513 ± 0.0087 | 0.0036 ± 0.0016
GGAGAGGUUACUAUACAACCUACUACGUCA | 0.011 ± 0.0037 | 0.00435 ± 0.0016
GGAGUGGAUACUAUACAACCUAUCUACCUCA | 0.113 ± 0.0078 | 0.00584 ± 0.0027
GGAGUGGAUACUUAUACAACCUACUACCUCA | 0.133 ± 0.0093 | 0.093 ± 0.034
GGAGAGGAUACAUAACAACCUACUACCUCA | 0.123 ± 0.011 | 0.00445 ± 0.004
GGAGUGGAUACUAAACAACCUACUACGUCA | 0.0421 ± 0.0062 | 0.00252 ± 0.0015
GGAGACGAUACUAUACAACGUUCUACCUCA | 0.00469 ± 0.0024 | 0.00329 ± 0.0013
GGAGUGGAUACUAUACUACCUACUUCCUCA | 0.0121 ± 0.0027 | 0.00222 ± 0.0021
GGAGACCAUACUAUACAACCUACUACCUCU [g2:g23:cont:t1U] | 0.254 ± 0.024 | 1.45 ± 0.55
GGAGACGAUACUAUUCAACCUUCUACCUCA | 0.0105 ± 0.0025 | 0.00443 ± 0.0025
GGAGUGGAUACUAUAGAACCUACAACCUCA | 0.0134 ± 0.0034 | 0.00234 ± 0.0015
GGAGAGGAUACGUAUACAACCUACUACCUCA | 0.0772 ± 0.011 | 0.0803 ± 0.032
GGAGACCAUACUAUACCACCUACUACCUCA | 0.157 ± 0.013 | 0.00807 ± 0.004
GGAGUGGAUACUAUACAACCUACUACGCUCA | 0.111 ± 0.015 | 0.00482 ± 0.0021
GGAGAGGAUACAAUACAACCUUCUACCUCA | 0.0148 ± 0.003 | 0.00307 ± 0.0023

Sequence | pre-steady-state target cleavage rate [1] | pre-steady-state target cleavage rate [2]
GGAGACCUUACUAUACAACCUACUACCUCG [g2:g22:cont:t1G] | 0.173 ± 0.015 | 0.062 ± 0.022
GGAGUGGAUACUAUACUACCUAGUACCUCA | 0.0719 ± 0.013 | 0.00311 ± 0.0019
GGAGAGGAUACUAUAGAACCUACUAGCUCA | 0.00752 ± 0.0035 | 0.00254 ± 0.0018
GGAGACGAUACUUUACAACCAACUACCUCA | 0.00466 ± 0.0023 | 0.00358 ± 0.0022
GGAGUGGAUACUAUACAACCUACUACGUGA | 0.0157 ± 0.0044 | 0.00378 ± 0.0015
GGAGAGGAAACUAUACAACCUACUACGUCA | 0.034 ± 0.011 | 0.00364 ± 0.0025
GGAGUGGAUACUAUACAAGCUACUACCACA | 0.133 ± 0.012 | 0.0039 ± 0.0017
GGAGACGAUAGUAAACAACCUACUACCUCA | 0.134 ± 0.01 | 0.00554 ± 0.004
GGAGACCAUACUAUAUCAACCUACUACCUCA | 0.0898 ± 0.011 | 0.0136 ± 0.0068
GGAGUGGUAUACUAUACAACCUACUACCUCA | 0.166 ± 0.011 | 0.0155 ± 0.0067
GGAGACGAUACUAUACAACCUACUACCUCA [g2:g24:cont:t1A] | 0.21 ± 0.018 | 0.0773 ± 0.024
GGAGACCAUACUUUACUACCUACUACCUCA | 0.129 ± 0.015 | 0.00371 ± 0.0032
GGAGACCAUACUAUACAACCUACUACCUA | 0.125 ± 0.016 | 0.0149 ± 0.0065
GGAGACCUAACAUAUACAACCUACUACCUCA | 0.026 ± 0.012 | 0.0546 ± 0.02
GGAGACCUAACUAUAUAACCUACUACCUCA | 0.117 ± 0.015 | 0.0063 ± 0.0034
GGAGACCAUACUAUACAACCAUACUACCUCA | 0.0045 ± 0.0036 | 0.00431 ± 0.003
GGAGACGAUUCUAUACAACCUACUACCACA | 0.219 ± 0.015 | 0.00382 ± 0.0024
GGAGACGAUACAUUACAACCUACUACCUCA | 0.173 ± 0.015 | 0.00848 ± 0.0035
GGAGACGACUACUAUACAACCUACUACCUCA | 0.204 ± 0.017 | 0.01 ± 0.0046
GGAGACCUUACUAUACAACCUACGACCUCA | 0.113 ± 0.012 | 0.00282 ± 0.0024
GGAGACCUUACUAGUACAACCUACUACCUCA | 0.0945 ± 0.0095 | 0.00695 ± 0.0046
GGAGUGGAUACUAUACAACCUCCUACCUCA | 0.0339 ± 0.0035 | 0.0053 ± 0.0019
GGAGACGAUACUAUACAACCUAGUUCCUCA | 0.00516 ± 0.0038 | 0.00305 ± 0.0018
GGAGUGGAAACAAUACAACCUACUACCUCA | 0.184 ± 0.018 | 0.00713 ± 0.0044
